Inconclusive results are not listed. Activity calls are given as the source filed them. Calls follow the shape of the dose curve; as a rule, active = well fitted inhibition curve with a large enough effect; inconclusive = small, poorly fitted or top-dose-only effect; inactive = flat fitted curve, though single readings scatter.
% is scaled to controls: 0 for no effect and ±100 for the full control effect; potency is read from the fitted curve at half-maximal effect.

The test deals with HaCat. Put plainly: Cytotoxic Profiling of Annotated Libraries Using Quantitative High-Throughput Screening (AID 1296008). Also: nearly all actives have a fitted effect of over 60% in size. Conditions: Five cell lines viability, CellTiter-Glo ATP luminescence, 48-72 h; max response: stronger effect = lower value. The essentials:
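Cells exposed to compounds for 48 or 72 hr at 37 degrees Celsius. Viability read as ATP-coupled luminescence with CellTiter-Glo after 10 min at room temperature.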
In general terms: ATP-based viability assays read luminescence as a measure of living cells.
On to `C=CCCN1CCC2(CC1)CN(C(=O)c1c(F)cccc1F)c1ccc(Cl)cc12`, for which the max response was -0.627% (inactive).
Same read-out and setting: with `C[C@@H]1CC[C@]2(C(=O)O)CC[C@]3(C)C(=CCC4[C@@]5(C)CC[C@H](O)[C@](C)(C(=O)O)C5CC[C@]43C)C2[C@]1(C)O` (stereo partly specified) the figure was 4.55% (inactive).
Same read-out and setting: with `O=C(c1ccccn1)N(Cc1cccs1)C1(C(=O)NC2CCCCC2)CCCCC1` the figure was -24.4% (inactive); with `NS(=O)(=O)c1ccc(N2CCN(CC[C@@H]3OCCc4ccccc43)CC2)cc1`, -12.7% (inactive).
On the same count and under the same terms, with `C=CC(C)(O)CC[C@@H]1[C@@]2(C)CCCC(C)(C)C2CC[C@@]1(C)O` (stereo partly specified) the figure was -28.7% (inactive).
Regarding `C[C@@H]1O[C@@H](O[C@H]2CC[C@@]3(C)C(CC[C@]4(C)C3CC=C3[C@@H]5CC(C)(C)CC[C@]5(C(=O)O[C@@H]5O[C@H](CO)[C@@H](O)[C@H](O)[C@H]5O)CC[C@]34C)[C@]2(C)CO)[C@H](O)[C@H](O[C@@H]2O[C@H](CO)[C@@H](O)[C@H](O)[C@H]2O)[C@H]1O` (stereo partly specified), the max response is -8.27% (inactive).
Still for that read-out and setting: the result for `CC(C)=CCCC1(C)C2CCC1(C)C(O)C2` (stereo unspecified) reads -23% (inactive); that for `COCC(c1ccc(C(F)(F)F)cc1)N1CCN(C2(C)CCN(C(=O)c3c(C)ncnc3C)CC2)CC1C` (stereo unspecified), -10.9% (inactive); that for `C=C[C@H](/C=C\c1ccc(O)cc1)c1ccc(O)cc1`, 1.54% (inactive).
For `CCOc1ccc(-n2c([C@@H](C)N(Cc3cccnc3)C(=O)Cc3ccc(OC(F)(F)F)cc3)nc3ncccc3c2=O)cc1`, the max response was -4.53% (inactive).
Regarding `CC(O)(C(=O)C1CC1(CO)COC1OC(CO)C(O)C(O)C1O)C1C(O)CC2C3CC=C4CC(O)CC(O)C4(C)C3C(O)CC21C` (stereo unspecified), the Potency is 1720 nM (active).
Consider `C=CC(C)(O)CC/C=C(/C)COC(=O)C(C)C1CCC(C)(C=C)O1` (stereo unspecified), for which the max response is 3.72% (inactive).
Same read-out and setting: the result for `COc1cc(NC(=O)c2cc(C3CC3)on2)c(OC)cc1Cl` reads -5.44% (inactive); that for `CC(=O)O[C@@H]1CC2C(/C=C(\C)C(=O)[C@@]3(O)C[C@@H](C)[C@H](OC(=O)c4ccccc4)C3/C=C/1C)C2(C)C` (stereo partly specified), -1.64% (inactive); that for `CCC/C=C\C=C/CCc1cc(O)c([C@@H]2O[C@H](CO)[C@@H](O)[C@H](O)[C@H]2O)c(O)c1C(=O)OC`, -26.9% (inactive).
The same measure, in the same setting: with `Nc1nc2c(s1)CCN(Cc1ccc(Cl)cc1)CC2` the figure was -24.3% (inactive).

The values are drawn from PubChem BioAssay (NCATS).
